KB-3-1 tox – KB-3-1 parental cell cytotoxicity; KB-3-1 viability, CellTiter-Glo ATP luminescence, 72 h; Potency, µM (series often up to 46.1 µM), actives largely listed as cytotoxic; AID 1347075; hit rate 1.4% among 400,000; also: % is scaled to controls: 0 for no effect and ±100 for the full control effect; nearly all actives have a fitted effect of over 60% in size
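Cytotoxicity in the drug-sensitive parental line KB-3-1 was scored as loss of CellTiter-Glo luminescence following 72 h incubation with compound. Values come from curve fitting of normalized concentration-response data.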
KB-V1 cytotox – kills drug-selected multidrug resistant KB-V1 cells. AID 1347076. Potency, µM (series often up to 46.1 µM), most hits filed as cytotoxic. hit rate 3.4% among 400,000. KB-V1 MDR cells viability, CellTiter-Glo, 72 h; also: % is scaled to controls: 0 for no effect and ±100 for the full control effect; nearly all actives have a fitted effect of over 60% in size
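Cytotoxicity toward P-gp-expressing KB-V1 cells was determined as loss of CellTiter-Glo luminescence after 72 h at 37 degrees C. Compounds were tested in quantitative HTS format across a concentration range, with curves fitted to normalized data.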
HT1080NT lethal – kills 2HG-producing HT-1080-NT fibrosarcoma cells. HT-1080-NT fibrosarcoma viability, CellTiter-Glo ATP luminescence, 48 h. Potency, µM (top dose mostly 46.1 µM), without a hit: top-dose activity, negative = less viability, most hits filed as cytotoxic. hit rate 1.6% among 360,000. AID 686970;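 also: NT is the 2HG producing partner of a matched IDH1 knockdown line; 0% = DMSO-treated cells and -100% = media-only wells without cells; nearly all actives have a fitted effect of over 55% in size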
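Read-out is CellTiter-Glo luminescence after 10 minutes at room temperature, following 48 hours' compound treatment of HT-1080-NT cells (750 cells/well, RPMI, 5% FBS, 37 degrees C).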
MCF10A rerep – DNA re-replication induction in MCF 10a cells; MCF 10A DNA re-replication, Hoechst nuclear intensity, 48 h; Potency, µM (series often up to 46.1 µM), without a hit: at the top dose activity, positive = re-replication, actives largely listed as activators; hit rate 2.9% among 350,000; also: % of control where 0% means no effect; nearly all actives have a fitted effect of over 50% in size
SW480 rerep – DNA re-replication induction in SW480 cells; SW480 DNA re-replication, Hoechst DNA content imaging, 48 h; Potency, µM (titrated, usually from 46.1 µM), inactives show at the top dose re-replication activation, most hits filed as activators; hit rate 1.8% among 340,000; AID 624297; also: % of control where 0% means no effect; nearly all actives have a fitted effect of over 55% in size
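Readout is total intensity of Hoechst-stained nuclei, excited at 405 nm and collected at 500-530 nm. Compound treatment lasted 48 hr at 37 C in 5% CO2 before staining.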
HT1080 IDH1KD tx – kills HT-1080 cells with IDH1 knockdown | AID 686971 | Potency, µM (series often up to 46.1 µM), without a hit: at the highest dose activity, negative = toxicity, usual class: cytotoxic | HT-1080 IDH1 knockdown viability, ATP luminescence, 48 h | hit rate 2% among 360,000;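 also: 0% = DMSO wells and -100% = cell-free medium wells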
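Using the IDH1-knockdown HT-1080 line run in the same batch and compound series as the NT line, viability after 48 h at 37 °C was determined by CellTiter-Glo luminescence and expressed as % activity.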
Active calls of the source: *; i = inactive; ? = inconclusive; . = not tested or not shown; ! = a repeat was not active; [ ] = another dose, or the depositor's remark. Shown are actives, neighbours in structure and some others; about 8% of the full set was active somewhere. Calls follow the shape of the dose curve; as a rule, active = well fitted curve in the direction sought with a large enough effect; inconclusive = small, poorly fitted or top-dose-only effect, or another doubt; inactive = no such curve, though single readings can be large; an effect the other way counts as inactive or inconclusive. Potency is read from the fitted curve at half-maximal effect.

SMILES	KB-3-1 tox	KB-V1 cytotox	HT1080NT lethal	MCF10A rerep	SW480 rerep	HT1080 IDH1KD tx
Cc1ccn2c(NC3CCCC3)c(-c3ccsc3)nc2c1	i	?	1%	-19%	3%	-8%
CC(C)(C)NCC(O)COc1ccccc1C(=O)CCc1ccccc1 (stereo unspecified)	i	i	16µM*	11%	?	?
CCOC(=O)c1cccc(NC(=O)C2CCC(CNc3c(N4CCOCC4)c(=O)c3=O)CC2)c1 (stereo unspecified)	i	i	18%	5%	-10%	2%
CC(=O)N1CCc2c(sc(NC(=O)C3CC3)c2-c2nc3ccccc3s2)C1	?	i	?	23µM*	?	?
CN(C)CCNC(=O)c1cc2sc3ccccc3c2s1	i	i	21µM*	-2%[9.22 µM]	0%	23µM*
Cc1ccc(N(C(=O)c2nsc(Cl)c2Cl)C(C(=O)NC2CCCC2)c2ccc(O)cc2)cc1C (stereo unspecified)	?	i	?	7%	16%	-29%
COc1ccc(-c2ccc3c(c2)[C@@H]2C[C@H](N(C)C(=O)Nc4ccccc4)[C@H]([C@H](C)O)C(=O)N2CC3)cc1	i	i	-8%	-2%	?	-7%
CCN(CCCNC(=O)C1CCC(=O)N1Cc1ccccc1Cl)c1cccc(C)c1 (stereo unspecified)	i	6.5µM*	-4%	3%	3%	-3%
CN(C)c1cccc(Nc2ccc(-c3ccc(OC(F)(F)F)cc3)cn2)c1	i	i	15%	.	.	4%
c1ccc(Cn2c(CNc3nc4ccccc4n3CCN3CCOCC3)nc3ccccc32)cc1	i	8.2µM*	?	27%	7%	?
Cc1ccc2c(c1)[C@H]1[C@H](CO2)[C@H](c2ccccc2)[C@]2(C)C(=O)Nc3ccc(F)cc3C(=O)N12	?	?	?	3.3µM*	5.8µM*	5.8µM*
CC(C)c1ccc(NC2CCCN(C(=O)c3ccccc3-c3ncc[nH]3)C2)cc1 (stereo unspecified)	i	i	-17%	?	17%	-13%
COc1ccc(CCNC(=O)CSc2nc3c(c(=O)n(C)c(=O)n3C)n2C(C)C)cc1OC	i	i	9%	-2%	-4%	17%
Cc1oc(-c2ccc(-c3ccccc3)cc2)nc1CN(C)C1CCOC1 (stereo unspecified)	?	?	?	?	16µM*	?
O=C1c2cccc(NCCCNCCO)c2C(=O)c2cccc(NCCCNCCO)c21	?	?	?	-6%	2%	16µM*
Cc1ccc(C(C)(C)C)cc1S(=O)(=O)Nc1cccc(S(=O)(=O)NC2=NCCC2)c1	i	i	-1%	13%	-5%	-14%
CCOC(=O)c1[nH]c(C)c(C(=O)OCc2ccccc2F)c1C	4.6µM*	2.3µM*	12µM*	8.2µM*	7.3µM*	9.2µM*
CN1/C(=C/c2cccc[n+]2C)Sc2ccccc21	1.5µM*	i	?	9.2µM*	?	?
O=C(O)c1ccccc1SCc1nc2ccccn2c1Br	i	i	-3%	3%	-9%	0%
COc1cccc(/C=C2/Sc3ccc(C(=O)NCCN4CCCCCC4)cc3NC2=O)c1	i	i	?	21µM*	?	-16%
CCN1C(=O)[C@H]2[C@@H](c3ccc(-c4ccccc4)c(OC)c3)N[C@@](CC(C)C)(C(=O)OC)[C@H]2C1=O	i	?	-3%	50%	-1%	-5%
Cc1ccc(S(=O)(=O)N(C)C)cc1NC(=O)C(C)Sc1ccccc1 (stereo unspecified)	i	i	-5%	19%	-5%	-3%
CC1(C)Cc2c(C#N)c(NCCN3CCOCC3)nc(-c3ccco3)c2CO1	i	i	-2%	23µM*	17%	2%
O=C(Nc1ccccc1)Nc1ncc([N+](=O)[O-])s1	18µM*	?	9.2µM*	4%	?	9.2µM*
CCn1cc(Cl)c(C(=O)N2N=C3/C(=C/c4cccs4)CCCC3C2c2cccs2)n1 (stereo unspecified)	?	21µM*	?	23%	18µM*	-29%
SMILES	KB-3-1 tox	KB-V1 cytotox	HT1080NT lethal	MCF10A rerep	SW480 rerep	HT1080 IDH1KD tx
Nc1cc(=O)nc(SCC(=O)N2CCN(c3ccccc3)CC2)n1-c1ccc(F)cc1	?	?	-3%	10%	14%	-1%
CC(C)Cn1c(=O)c(C(=O)N/N=C/c2cccc(F)c2)c(O)c2ccccc21	12µM*	2.9µM*	-9%	2%	1%	-12%
COc1ccc2ccc3c(c2c1)N=CC1(O3)N(C)c2ccccc2C1(C)C (stereo unspecified)	i	?	7.9µM*	?	-4%	6.3µM*
O=C(CN1C(=O)NC2NC(=O)NC21)N/N=C/c1ccc(F)cc1 (stereo unspecified)	i	?	7%	-23%[9.22 µM]	-12%	-3%
Cc1cccc(/C=C2/Sc3ccc(C(=O)NCCN4CCCC4)cc3NC2=O)c1	i	i	8%	?	?	-4%
COc1cc(C(=O)Nc2cc(C)c(O)c(-c3nc4cc(Cl)ccc4o3)c2)cc(OC)c1OC	7.3µM*	i	.	.	.	.
CCNC(=S)Nc1ccc(C)c(S(=O)(=O)Nc2ccccc2OC)c1	i	i	7%	17%	-4%	-10%
Cc1ccc(S(=O)(=O)N2CCN(c3ncnc4scc(-c5ccccc5)c34)CC2)cc1	?	7.3µM*	10%	?	3%	19%
COc1ccc(C2CC(c3ccc4ccccc4c3)=NN2C(=O)CNC2CCCCC2)cc1 (stereo unspecified)	i	?	23µM*	?	?	?
CCn1c(CNC(=O)c2cccs2)nnc1SCC(=O)NCCc1ccccc1	i	i	3%	11%	-10%	5%
c1ccc(Cn2ncc3c(NCc4ccco4)ncnc32)cc1	i	i	?	-6%	5%	-2%[9.24 µM]
COCCn1c(C)cc(C(=O)CN2CCCCC2)c1C	i	i	9%	7%	-2%	2%
O=C(CN1C(=O)C2CC=CCC2C1=O)Nc1ccc(-c2nnc3n2CCCCC3)cc1 (stereo unspecified)	i	i	12%	9%	-13%	10%
COc1cc(-c2noc(-c3ccc(NCc4cccnc4)c([N+](=O)[O-])c3)n2)cc(OC)c1OC	i	26µM*	.	.	.	.
COc1ccc(C(C(=O)NC2CCCCC2)n2c(=O)c(-c3cc4ccccc4[nH]3)nc3ccccc32)cc1 (stereo unspecified)	i	i	-21%	.	.	-16%
CC(C)(C)Nc1ncnc2sc(-c3ccccc3)cc12	?	i	-26%	18µM*	?	-29%
O=C(CCSCCc1ccccn1)Nc1c(F)cc(F)cc1Br	i	16µM*	8%	?	1%	2%
CSc1ccc(C(=O)N2CCC(n3nccc3NC(=O)C3CC3)CC2)cc1	i	i	-3%	1%	28%	6%

Source: PubChem BioAssay (National Center for Advancing Translational Sciences (NCATS))
